Measurements reported in PubChem BioAssay (Tox21).
Records with an inconclusive call do not appear. Active and inactive are the calls of the source. Unless noted, the call rests on the fitted dose curve; in most records, active means well fitted curve in the direction sought with a large enough effect in the repeat runs; inconclusive means weak or mixed curves; inactive means no such curve, though single readings can be large; an effect the other way counts as inactive or inconclusive.

What was measured:
[1] = qHTS assay to identify small molecule agonists of the RXR signaling pathway - cell viability counter screen (AID 1159529); further: nearly all actives have a fitted effect of over 50% in size; further: potency means the concentration at half of the fitted maximal effect;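 on activity change, negative = cytotoxicity: HEK 293T cells carrying an RXR-alpha UAS beta-lactamase reporter; series mostly up to about 77 µM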
Procedure, shortened: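 In this parallel viability measure, GeneBLAzer RXR-alpha HEK 293T cells (2% charcoal-stripped FBS) were given a 5 hr preincubation, treated with compounds 16 hr at 37 C, and read by CellTiter-Glo luminescence.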

[2] = qHTS assay to identify small molecule antagonists of the retinoid acid receptor (RAR) signaling pathway - cell viability counter screen (AID 1159551); further: nearly all actives have a fitted effect of over 35% in size
Procedure, shortened: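 Following overnight attachment, C3RL4 reporter cells received DMSO-dissolved compounds and then retinol (1 uM final). Six hours later at 37 C, ATP content was measured by CellTiter-Glo luminescence.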

[3] = qHTS assay to identify small molecule antagonists of the retinoic acid receptor (RAR) signaling pathway (AID 1159552; further: nearly all actives have a fitted effect of over 50% in size)
Procedure, shortened: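 C3RL4 RARE-luc cells, overnight plating; retinol 1 uM final added right after compound; 6 hr 37 C; luciferase read at 30 min RT.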

[4] = qHTS assay to identify small molecule agonists of the retinoic acid receptor (RAR) signaling pathway (AID 1159553); further: potency means the concentration at half of the fitted maximal effect
Procedure, shortened: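 Cell line C3RL4, RARE luciferase reporter. Treatment: compounds in DMSO, 6 hr, 37 C, 5% CO2, after overnight plating. Detection: luminescence, 30 min RT after reagent.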

[5] = qHTS assay to identify small molecule antagonists of the estrogen related receptor (ERR) signaling pathway from Tox21 library - cell viability counter screen (AID 1224834); further: nearly all actives have a fitted effect of over 30% in size
Procedure, shortened: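 Viability readout (CellTiter-Fluor fluorescence, 30 min at 37 C) multiplexed with the ERR assay; cells treated 17.5 h at 37 C with compounds delivered in DMSO.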

[6] = biological target: Luciferin 4-monooxygenase (Photinus pyralis) (UniProt P08659); experiment: qHTS assay to identify small molecule inhibitors of firefly luciferase (AID 1224835); further: nearly all actives have a fitted effect of over 25% in size; further: potency means the concentration at half of the fitted maximal effect
Luciferin 4-monooxygenase (Photinus pyralis), sequence (P08659 whole entry, looked up): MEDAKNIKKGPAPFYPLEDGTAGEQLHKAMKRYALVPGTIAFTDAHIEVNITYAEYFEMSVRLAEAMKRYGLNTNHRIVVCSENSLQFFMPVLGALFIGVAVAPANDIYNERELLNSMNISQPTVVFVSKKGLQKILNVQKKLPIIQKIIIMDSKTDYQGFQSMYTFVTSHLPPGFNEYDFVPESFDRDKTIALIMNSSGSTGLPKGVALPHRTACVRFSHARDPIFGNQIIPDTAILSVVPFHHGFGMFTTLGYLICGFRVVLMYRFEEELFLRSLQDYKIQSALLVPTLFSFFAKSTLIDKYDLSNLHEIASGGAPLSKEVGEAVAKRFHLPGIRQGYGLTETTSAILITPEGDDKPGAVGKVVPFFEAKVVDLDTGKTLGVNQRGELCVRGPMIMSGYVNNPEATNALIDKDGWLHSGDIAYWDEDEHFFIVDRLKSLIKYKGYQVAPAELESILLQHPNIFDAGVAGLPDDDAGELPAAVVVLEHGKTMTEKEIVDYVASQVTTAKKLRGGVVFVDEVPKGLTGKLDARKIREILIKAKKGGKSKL
Procedure, shortened: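 Quantitative HTS format; KM concentrations of both substrates. Purified P. pyralis FLuc activity quantified from luminescence images.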

[7] = qHTS assay to identify small molecule agonists of the constitutive androstane receptor (CAR) signaling pathway - cell viability counter screen (AID 1224836); further: series mostly up to about 92 µM; nearly all actives have a fitted effect of over 45% in size
Procedure, shortened: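 Using CellTiter-Fluor, viability of HepG2 cells harbouring hCAR and CYP2B6-2.2kb was measured following 23 h incubation with a 15-concentration compound series plus PK11195 (0.75 uM final).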

[8] = qHTS assay to identify small molecule antagonists of the constitutive androstane receptor (CAR) signaling pathway - cell viability counter screen (AID 1224837); further: series mostly up to about 92 µM; nearly all actives have a fitted effect of over 45% in size
Procedure, shortened: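 Fluorescence from CellTiter-Fluor served as the viability signal. Human hepatoma HepG2 cells stably bearing hCAR and CYP2B6-2.2kb received compound plus CITCO (50 nM final) for 23 hr.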

[9] = qHTS assay to identify small molecule antagonists of the estrogen related receptor signaling pathway with the pleiotropic PPARgamma coactivator (PGC) from Tox21 10K library - cell viability counter screen (AID 1224840; active means well fitted cell-killing curve with a large enough effect in the repeat runs, not every such curve was filed as active; further: nearly all actives have a fitted effect of over 40% in size)
Procedure, shortened: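 Compounds in DMSO, alongside positive and negative controls, were pinned onto PGC/ERR cells (2,000 per well). Exposure lasted 17.5 hours at 37 C, followed by a 30-minute CellTiter-Fluor incubation and fluorescence reading.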

[10] = biological target: Nuclear receptor subfamily 1 group I member 3 (Homo sapiens) (UniProt Q14994); experiment: qHTS assay to identify small molecule antagonists of the constitutive androstane receptor (CAR) signaling pathway (AID 1224838);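 further: HepG2 cells stably expressing hCAR with CYP2B6 luciferase reporter stimulated by CITCO; nearly all actives have a fitted effect of over 40% in size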
Nuclear receptor subfamily 1 group I member 3 (Homo sapiens), sequence (Q14994 whole entry, looked up): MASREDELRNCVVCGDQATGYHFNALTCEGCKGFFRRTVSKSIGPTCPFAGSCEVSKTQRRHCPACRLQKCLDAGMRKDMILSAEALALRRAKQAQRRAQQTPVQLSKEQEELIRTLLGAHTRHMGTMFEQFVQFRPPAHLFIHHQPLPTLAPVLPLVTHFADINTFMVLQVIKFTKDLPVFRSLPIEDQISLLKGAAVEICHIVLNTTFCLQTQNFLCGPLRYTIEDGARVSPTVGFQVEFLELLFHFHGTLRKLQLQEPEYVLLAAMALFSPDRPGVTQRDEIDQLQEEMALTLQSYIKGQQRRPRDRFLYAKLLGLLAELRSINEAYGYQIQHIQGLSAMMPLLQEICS
Procedure, shortened: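 Quantitative HTS in double-stable HepG2-CYP2B6-hCAR cells. After 4 h plating, cells get compound (15 concentrations) and CITCO at 50 nM final, incubate 24 h at 37 C, then ONE-Glo luminescence is read.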

[11] = biological target: Nuclear receptor subfamily 1 group I member 3 (Homo sapiens) (UniProt Q14994); experiment: qHTS assay to identify small molecule agonists of the constitutive androstane receptor (CAR) signaling pathway (AID 1224839); further: nearly all actives have a fitted effect of over 15% in size; further: potency means the concentration at half of the fitted maximal effect
Procedure, shortened: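 Double-stable HepG2 cells (hCAR, CYP2B6-2.2kb) seeded 4 h before compound addition. Exposure 24 h with 0.75 uM PK11195 final. Luciferase detected by ONE-Glo.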

[12] = qHTS assay to identify small molecule antagonists of the estrogen related receptor signaling pathway with the pleiotropic PPARgamma coactivator (PGC) from Tox21 10K library (AID 1224841; call rule not given here; further: series mostly up to about 92 µM; actives are mostly falling curves and most rising ones were filed inactive; nearly all actives have a fitted effect of over 50% in size)
Procedure, shortened: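 Compound exposure ran 18 hours at 37 C in PGC/ERR cells (2,000/well) that had first rested 6 hours in a 37 C/5% CO2 incubator. Luciferase activity was then detected with One-Glo after a 30-minute room-temperature step.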

[13] = qHTS assay to identify small molecule agonists of the estrogen related receptor signaling pathway with the pleiotropic PPARgamma coactivator (PGC) from Tox21 10K library (AID 1224842); further: nearly all actives have a fitted effect of over 15% in size
Procedure, shortened: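 PGC/ERR reporter cells (NTP line) were seeded 2,000 per well, rested 6 h at 37 C/5% CO2, then pin-dosed with compounds in DMSO for 18 h at 37 C; luciferase read by One-Glo luminescence after 30 min at room temperature.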
On the % scale 0 is the no-effect control and ±100 the full control effect.

CCCCCCCCS
inactive: Potency [1] | outcome [2] | outcome [3] | Potency [4] | Potency [5] | Potency [6] | Potency [7] | Potency [8] | Potency [9]

CCN(CC)CC(=O)OCC(=O)[C@@]1(O)CC[C@H]2[C@@H]3CCC4=CC(=O)CC[C@]4(C)[C@H]3[C@@H](O)C[C@@]21C
inactive: Potency [1] | outcome [2] | outcome [3] | Potency [4] | Potency [5] | Potency [6] | Potency [7] | Potency [8] | Potency [10] | Potency [11] | Potency [9]

O=C(O)c1cccc(C(=O)O)c1C(=O)O
inactive: outcome [2] | outcome [3] | Potency [4] | Potency [5] | Potency [6] | Potency [7] | Potency [8] | Potency [10] | Potency [11] | Potency [9]
active: Potency [1] 24.8 µM

COc1ccc(/C=C/S(=O)(=O)NC(=O)c2ccc(C)cc2Cl)cc1
inactive: Potency [1] | outcome [2] | outcome [3] | Potency [4] | Potency [5] | Potency [7] | Potency [8] | Potency [9]
active: Potency [6] 79.6 µM

C=CC(=O)NC(C)(C)C
inactive: Potency [1] | outcome [2] | outcome [3] | Potency [4] | Potency [5] | Potency [6] | Potency [7] | Potency [8] | Potency [10] | Potency [11] | Potency [9]

O=[N+]([O-])c1ccccc1CCO
inactive: Potency [1] | outcome [2] | outcome [3] | Potency [4] | Potency [5] | Potency [6] | Potency [7] | Potency [8] | Potency [9]

CC(=O)c1ccc(Cl)c(Cl)c1Cl
inactive: Potency [1] | outcome [2] | outcome [3] | Potency [4] | Potency [5] | Potency [6] | Potency [7] | Potency [8] | Potency [10] | Potency [11] | Potency [9]

CCCCOC(=O)C(C)Oc1ccc(Oc2ccc(C(F)(F)F)cn2)cc1 (configuration not stated)
inactive: Potency [1] | outcome [2] | outcome [3] | Potency [4] | Potency [5] | Potency [6] | Potency [7] | Potency [8] | Potency [11] | Potency [9]

c1ccc(-c2ccc(-c3ccccc3)cc2)cc1
active: Potency [4] 0.996 µM | Potency [6] 0.82 µM | Potency [11] 3.53 µM
inactive: activity change, negative = cytotoxicity [1] 4.66% [at 15.8 µM] | activity change, negative = cytotoxicity [2] 4.6% [at 19 µM] | activity, negative = inhibition [3] 100% [at 19 µM] | viability change, negative = cytotoxic [5] 0.464% [at 19 µM] | viability change, negative = cytotoxic [7] 4.23% [at 19 µM] | activity change, negative = cytotoxicity [8] -2.21% [at 19 µM] | activity, negative = inhibition [10] 139% [at 19 µM] | viability change, negative = cytotoxic [9] 3.19% [at 19 µM]

O=[N+]([O-])c1cccc(I)c1
inactive: Potency [1] | outcome [2] | outcome [3] | Potency [4] | Potency [5] | Potency [6] | Potency [7] | Potency [8] | Potency [10] | Potency [11] | Potency [9]

Cc1c(-c2cccnc2)c2ccccc2n1CCCCC(=O)O
inactive: Potency [1] | outcome [2] | outcome [3] | Potency [5] | Potency [7] | Potency [8] | Potency [10] | Potency [9] | Potency [12]
active: Potency [4] 43.3 µM | Potency [6] 39.9 µM

C=CCCC
inactive: Potency [1] | outcome [2] | outcome [3] | Potency [4] | Potency [5] | Potency [6] | Potency [7] | Potency [8] | Potency [10] | Potency [11] | Potency [9]

Cc1ccc2ccccc2c1[N+](=O)[O-]
inactive: Potency [1] | outcome [2] | outcome [3] | Potency [4] | Potency [5] | Potency [6] | Potency [7] | Potency [8] | Potency [10] | Potency [11] | Potency [9]

O=C(O)c1ccccc1[N+](=O)[O-]
inactive: Potency [1] | outcome [2] | outcome [3] | Potency [4] | Potency [5] | Potency [6] | Potency [7] | Potency [8] | Potency [9]

CC(=O)CC/C=C(\C)CC/C=C(\C)CC/C=C(\C)CCC=C(C)C
inactive: Potency [1] | outcome [2] | outcome [3] | Potency [4] | Potency [5] | Potency [6] | Potency [7] | Potency [8] | Potency [10] | Potency [9]

CCOC(C)OCC
inactive: Potency [1] | outcome [2] | outcome [3] | Potency [4] | Potency [5] | Potency [6] | Potency [7] | Potency [8] | Potency [9]

Nc1ncnc2c1ncn2[C@@H]1O[C@H](CO)[C@@H](O)[C@H]1O
inactive: Potency [1] | outcome [2] | outcome [3] | Potency [4] | Potency [5] | Potency [6] | Potency [7] | Potency [8] | Potency [10] | Potency [9]

CC(CCl)OC(C)CCl (configuration not stated)
inactive: Potency [1] | outcome [2] | outcome [3] | Potency [4] | Potency [5] | Potency [6] | Potency [7] | Potency [8] | Potency [10] | Potency [11] | Potency [9]

CCCCCCCCC(=O)OCC(C)OC(=O)CCCCCCCC (configuration not stated)
inactive: Potency [1] | outcome [2] | outcome [3] | Potency [4] | Potency [5] | Potency [6] | Potency [7] | Potency [8] | Potency [10] | Potency [11] | Potency [9]

CCOCCn1c(N2CCCN(C)CC2)nc2ccccc21
inactive: Potency [1] | outcome [2] | outcome [3] | Potency [4] | Potency [5] | Potency [6] | Potency [7] | Potency [8] | Potency [9]

O=C(O)c1ccc(O)c(O)c1
inactive: Potency [1] | outcome [2] | outcome [3] | Potency [4] | Potency [5] | Potency [6] | Potency [7] | Potency [8] | Potency [10] | Potency [11] | Potency [9]

N#Cc1ccc(CC(=O)c2cccc(C(F)(F)F)c2)cc1
inactive: Potency [1] | outcome [2] | outcome [3] | Potency [4] | Potency [5] | Potency [6] | Potency [7] | Potency [8] | Potency [10] | Potency [9] | Potency [13]

CCCCCCCCCCCC(=O)OCC
inactive: Potency [1] | outcome [2] | outcome [3] | Potency [4] | Potency [5] | Potency [6] | Potency [7] | Potency [8] | Potency [9]

CCCOC(C)=O
inactive: Potency [1] | outcome [2] | outcome [3] | Potency [4] | Potency [5] | Potency [6] | Potency [7] | Potency [8] | Potency [10] | Potency [11] | Potency [9]
